PubChem BioAssay
Calls of active or inactive are those of the source.

Assays:
Albumin (Bos taurus) = Albumin (Bos taurus) (UniProt P02769); assay: compounds binding labelled BSA control protein – biochemical, small-molecule microarray, Alexa647 label, 635/667 nm fluorescence, artefact control for SMM control protein annotation, profiling panel (AID 1118); details: BSA-A647 binding, fluorescence 635 nm, higher = more signal;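 also: score merges 667 nm emission intensity and signal-to-noise per printed compound spot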
Chain of Albumin (Bos taurus) (P02769 whole entry, looked up): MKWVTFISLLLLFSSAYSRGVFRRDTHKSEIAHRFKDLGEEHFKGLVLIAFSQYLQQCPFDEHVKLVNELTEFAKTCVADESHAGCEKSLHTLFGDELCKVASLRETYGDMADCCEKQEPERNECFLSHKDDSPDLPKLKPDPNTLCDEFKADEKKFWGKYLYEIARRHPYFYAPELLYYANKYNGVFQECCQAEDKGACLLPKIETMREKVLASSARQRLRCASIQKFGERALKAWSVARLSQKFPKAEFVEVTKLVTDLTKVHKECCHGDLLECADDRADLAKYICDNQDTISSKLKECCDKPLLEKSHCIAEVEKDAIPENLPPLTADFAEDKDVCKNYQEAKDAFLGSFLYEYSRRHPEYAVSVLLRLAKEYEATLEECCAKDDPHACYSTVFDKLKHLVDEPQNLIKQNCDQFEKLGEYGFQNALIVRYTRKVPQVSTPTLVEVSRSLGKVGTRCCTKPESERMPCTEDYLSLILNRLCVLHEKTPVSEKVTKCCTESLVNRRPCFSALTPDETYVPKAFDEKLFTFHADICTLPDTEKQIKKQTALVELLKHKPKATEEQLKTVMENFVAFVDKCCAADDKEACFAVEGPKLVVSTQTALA

[1] = probe aXIP binding to arrayed compounds – biochemical, NeuroSMM set, 635/667 nm fluorescence, primary screen (AID 1119); details: small-molecule microarray, higher = more signal, called active from +8 up or from −8 down;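 also: probe is the protein aXip251-270 applied at 1 µg/mL to compound-printed slides; binding of probe to printed compounds measured as 667 nm fluorescence plus signal to noise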
[2] = probe aNOTCH3 binding on compound microarray – biochemical, small-molecule microarray, 635/667 nm fluorescence, primary screen (AID 1120); details: higher = more signal;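 also: probe is a biotin-tagged antibody raised against NOTCH3 rather than NOTCH3 protein; score merges spot fluorescence near 667 nm with spot signal to noise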
[3] = probe aNOTCH2 binding on compound microarray – biochemical, small-molecule microarray, 635/667 nm fluorescence, primary screen (AID 1121); details: higher = more signal;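 also: score merges feature fluorescence read at 667 nm with its signal to noise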
[4] = target: Carbonic anhydrase 2 (Homo sapiens) (UniProt P00918); assay: compounds binding carbonic anhydrase 2 – biochemical, small-molecule microarray, Alexa647-labelled CAII, profiling panel (AID 1122); details: CAII-A647 binding fluorescence, higher = more signal
[5] = COS7 lysate on small-molecule microarray, probe aHis, 635 nm (AID 1123); details: COS7 cell lysate, fluorescence, higher = more signal;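 also: z-score combines 667nm fluorescence intensity with signal-to-noise per printed compound spot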
[6] = probe aLAP1 signal on lysate-treated microarray – cell lysate, small-molecule microarray, COS7 lysate, primary screen (AID 1124); details: probe aLAP1, fluorescence, higher = more signal;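 also: lysate comes from COS7 cells expressing LAP1 and is applied at 0.3 µg/mL; score merges spot fluorescence near 667 nm with signal-to-noise over triplicate slides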
Sam68 (KHDRBS1) = assay: compounds binding KHDRBS1 protein – biochemical, small-molecule microarray, 635 nm fluorescence, primary screen (AID 1125); details: higher = more signal;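 also: score merges 667 nm channel intensity with signal to noise over triplicate slides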
[7] = tested on: Chordin-like protein 2 (CHRDL2); assay: compounds binding chordin-like 2 – biochemical, small-molecule microarray, 635 nm fluorescence, primary screen (AID 1126); details: fluorescence 635 nm, higher = more signal;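 also: printed compound slides probed with Chrdl2 protein at 4 µg/mL for 1 h at 4 C; score merges 667 nm emission intensity with signal to noise over three replicate slides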
[8] = target: Concanavalin-A (Canavalia ensiformis) (UniProt P02866); assay: compounds binding concanavalin A lectin – biochemical, small-molecule microarray, Alexa647 label, 635 nm, artefact control for SMM control protein annotation, primary screen (AID 1127); details: ConA-A647 binding fluorescence, higher = more signal;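 also: z combines 667 nm emission intensity with signal-to-noise across three replicate slides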
Chain of Concanavalin-A (Canavalia ensiformis) (P02866 whole entry, looked up): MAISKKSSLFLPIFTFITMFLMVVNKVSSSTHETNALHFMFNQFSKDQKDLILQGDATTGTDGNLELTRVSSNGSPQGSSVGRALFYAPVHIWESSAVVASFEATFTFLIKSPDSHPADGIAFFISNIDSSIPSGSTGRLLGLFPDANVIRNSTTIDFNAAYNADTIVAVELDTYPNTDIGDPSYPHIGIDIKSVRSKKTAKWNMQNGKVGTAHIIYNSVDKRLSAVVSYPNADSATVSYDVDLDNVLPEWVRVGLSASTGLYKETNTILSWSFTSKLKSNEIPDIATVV

[9] = compounds binding Alexa647 anti-His antibody – biochemical, small-molecule microarray, 635 nm fluorescence, artefact control for SMM control protein annotation, primary screen (AID 1128); details: higher = more signal;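 also: score merges feature fluorescence with signal-to-noise for each printed compound spot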
[10] = tested on: Human papillomavirus type 1a E7 protein (residues 1-88); assay: HPV1a E7 small-molecule binders, primary screen, biochemical, small-molecule microarray, residues 1-88, 635 nm (AID 1129); details: small-molecule microarray binding, fluorescence 635 nm; higher = more signal
[11] = target: Focal adhesion kinase 1 (Homo sapiens) (UniProt Q05397); assay: PTK2 protein binding on printed compound slides – biochemical, small-molecule microarray, 635/667 nm fluorescence, BSA, DTT, primary screen (AID 1130); details: 635 nm fluorescence, higher = more signal;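 also: composite of spot emission at 667 nm and signal to noise over triplicate slides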
Chain of Focal adhesion kinase 1 (Homo sapiens) (Q05397 whole entry, looked up): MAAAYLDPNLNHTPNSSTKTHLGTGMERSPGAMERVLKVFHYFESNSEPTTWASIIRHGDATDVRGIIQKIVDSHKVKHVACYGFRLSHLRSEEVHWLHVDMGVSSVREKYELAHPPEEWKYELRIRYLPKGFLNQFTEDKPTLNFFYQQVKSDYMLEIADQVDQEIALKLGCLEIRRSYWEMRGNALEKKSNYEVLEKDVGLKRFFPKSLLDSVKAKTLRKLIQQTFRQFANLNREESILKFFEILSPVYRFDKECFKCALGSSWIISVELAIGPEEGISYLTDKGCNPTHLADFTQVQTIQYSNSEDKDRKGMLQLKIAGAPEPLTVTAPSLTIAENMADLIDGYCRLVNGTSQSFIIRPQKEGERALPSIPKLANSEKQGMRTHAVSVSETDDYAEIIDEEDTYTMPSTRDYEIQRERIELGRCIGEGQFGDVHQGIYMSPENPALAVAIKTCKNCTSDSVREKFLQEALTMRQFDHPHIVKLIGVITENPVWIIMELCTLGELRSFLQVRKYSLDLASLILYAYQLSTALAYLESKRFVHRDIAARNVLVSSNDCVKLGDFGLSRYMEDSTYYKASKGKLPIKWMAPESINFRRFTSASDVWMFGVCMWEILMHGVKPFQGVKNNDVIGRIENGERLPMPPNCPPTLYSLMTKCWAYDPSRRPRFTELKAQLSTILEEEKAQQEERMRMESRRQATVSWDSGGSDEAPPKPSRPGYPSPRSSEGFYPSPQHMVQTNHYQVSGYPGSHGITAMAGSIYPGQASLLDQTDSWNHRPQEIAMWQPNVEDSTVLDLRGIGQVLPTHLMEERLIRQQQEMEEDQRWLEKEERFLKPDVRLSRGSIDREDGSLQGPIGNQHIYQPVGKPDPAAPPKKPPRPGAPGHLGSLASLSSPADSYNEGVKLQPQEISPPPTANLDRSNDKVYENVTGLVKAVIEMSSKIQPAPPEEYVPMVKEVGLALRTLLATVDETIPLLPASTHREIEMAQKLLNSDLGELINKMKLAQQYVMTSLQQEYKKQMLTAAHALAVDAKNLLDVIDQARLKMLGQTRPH

[12] = tested on: Fibrinogen (Alexa647-labelled); assay: Alexa647-fibrinogen binding to printed small molecules – biochemical, small-molecule microarray, 635/667 nm fluorescence, artefact control for SMM control-protein annotation, profiling panel (AID 1131); details: fibrinogen-A647 binding fluorescence, higher = more signal;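 also: z-score merges 667 nm fluorescence with per-spot signal-to-noise over triplicate slides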
[13] = target: Follistatin (Homo sapiens) (UniProt P19883); assay: FST protein binding to printed compounds – biochemical, small-molecule microarray, 635/667 nm fluorescence, primary screen (AID 1132); details: 635 nm fluorescence, higher = more signal
Chain of Follistatin (Homo sapiens) (P19883 whole entry, looked up): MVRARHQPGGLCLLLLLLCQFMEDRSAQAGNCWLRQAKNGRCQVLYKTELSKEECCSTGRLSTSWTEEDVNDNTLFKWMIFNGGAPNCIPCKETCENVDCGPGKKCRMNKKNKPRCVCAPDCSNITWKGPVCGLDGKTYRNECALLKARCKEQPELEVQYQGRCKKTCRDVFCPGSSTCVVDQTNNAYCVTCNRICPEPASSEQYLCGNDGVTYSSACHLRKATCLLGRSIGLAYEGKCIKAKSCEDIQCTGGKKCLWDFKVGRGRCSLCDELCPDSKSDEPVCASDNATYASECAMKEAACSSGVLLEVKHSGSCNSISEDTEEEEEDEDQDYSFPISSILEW

[14] = target: Fibroblast growth factor 2 (Homo sapiens) (UniProt P09038); assay: basic fibroblast growth factor binding to printed compounds – biochemical, small-molecule microarray, 635/667 nm fluorescence, primary screen (AID 1133); details: FGF2, fluorescence 635/667, higher = more signal
Chain of Fibroblast growth factor 2 (Homo sapiens) (P09038 whole entry, looked up): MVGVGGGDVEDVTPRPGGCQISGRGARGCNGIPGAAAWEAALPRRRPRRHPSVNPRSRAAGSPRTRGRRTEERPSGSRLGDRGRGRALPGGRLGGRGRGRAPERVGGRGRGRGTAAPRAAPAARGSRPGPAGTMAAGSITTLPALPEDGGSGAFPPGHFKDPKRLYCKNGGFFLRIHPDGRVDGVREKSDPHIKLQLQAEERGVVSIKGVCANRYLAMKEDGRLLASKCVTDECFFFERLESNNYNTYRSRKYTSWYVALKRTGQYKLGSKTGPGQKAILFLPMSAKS

[15] = JC-1 mitochondrial potential readout, lung cancer cells – cell-based, A549, JC-1 fluorescence, basal, 24 h, 100 nL, profiling panel (AID 1138); details: higher = more signal;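 also: A549 lung adenocarcinoma cells under basal conditions with no added stimulus; test concentration not given here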
Lefty1 = Lefty1 protein binding to printed compounds – biochemical, small-molecule microarray, 635/667 nm fluorescence, primary screen (AID 1139); details: fluorescence 635/667, higher = more signal
[16] = tested on: wheat germ agglutinin (Triticum aestivum), Alexa647-labelled; assay: Alexa647-WGA lectin binding to printed small molecules – biochemical, small-molecule microarray, 635/667 nm fluorescence, artefact control for SMM control-protein annotation, profiling panel (AID 1140); details: WGA-A647 binding, 635 nm fluorescence, higher = more signal;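 also: score merges 667 nm feature emission with signal to noise over triplicate slides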
[17] = target: Luciferin 4-monooxygenase (Photinus pyralis) (UniProt P08659); assay: inhibition of purified Photinus pyralis luciferase – biochemical, luminescence, purified enzyme, 2006 set, primary screen (AID 1141); details: purified firefly luciferase, SteadyGlo luminescence, 30 min; higher = more signal, called active from +8 up or from −8 down;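 also: cell-free assay with purified firefly luciferase at 100 ng per well in PBS; test concentration not given here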
Chain of Luciferin 4-monooxygenase (Photinus pyralis) (P08659 whole entry, looked up): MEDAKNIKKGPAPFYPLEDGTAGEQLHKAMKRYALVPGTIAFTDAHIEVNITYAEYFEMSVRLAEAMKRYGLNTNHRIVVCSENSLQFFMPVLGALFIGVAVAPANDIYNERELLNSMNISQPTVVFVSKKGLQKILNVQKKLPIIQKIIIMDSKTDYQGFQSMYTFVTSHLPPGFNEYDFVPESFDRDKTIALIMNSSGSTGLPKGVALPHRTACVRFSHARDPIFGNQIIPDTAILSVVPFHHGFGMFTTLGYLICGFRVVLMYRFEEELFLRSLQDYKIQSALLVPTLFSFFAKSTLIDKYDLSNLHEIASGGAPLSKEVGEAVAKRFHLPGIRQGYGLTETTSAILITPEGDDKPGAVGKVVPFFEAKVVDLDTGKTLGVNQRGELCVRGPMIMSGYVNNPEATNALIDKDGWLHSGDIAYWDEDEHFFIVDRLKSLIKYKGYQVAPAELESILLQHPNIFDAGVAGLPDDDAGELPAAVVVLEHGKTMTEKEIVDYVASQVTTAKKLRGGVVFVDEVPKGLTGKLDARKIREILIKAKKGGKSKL

SMILES	composite z-score (Albumin (Bos taurus))	composite Z-score [1]	composite z-score [2]	composite z-score [3]	composite z-score [4]	composite z-score [5]	composite z-score [6]	composite z-score (Sam68 (KHDRBS1))	composite z-score [7]	composite z-score [8]	composite z-score [9]	composite z-score [10]	composite z-score [11]	composite z-score [12]	composite z-score [13]	composite z-score [14]	z-score [15]	composite z-score (Lefty1)	composite z-score [16]	z-score [17]
Cc1ccc(C(C)CC(O)C2C=CC3C(=O)N(C)C(=O)C3N2Nc2ccccc2)o1 (stereo not given)	0.264	-0.288 (inactive)	0.318	-0.075	0.656	0.614	0.0421	1.3	0.122	0.617	0.298	1.22	0.0621	0.655	0.941	0.482	0.16	0.497	1.15	0.226 (inactive)
COCCOC(=O)N1C(=O)[C@@]2(c3cc(C#CCC(C(=O)OC)C(=O)OC)ccc31)[C@H](c1ccc(O)cc1)N1[C@H](c3ccccc3)[C@H](c3ccccc3)OC(=O)[C@H]1[C@@H]2C(=O)Nc1nc2ccccc2s1	0.703	0.179 (inactive)	0.146	-0.126	0.342	1.17	0.447	1.3	0.627	1.15	1.15	1.21	2.02	0.954	1.42	1.54	-2.1	1.44	0.968	-0.344 (inactive)
O=C(NCc1ccccc1)[C@@H]1c2ccccc2C(=O)N(Cc2ccc(OC(F)(F)F)cc2)[C@H]1c1ccc(CO)cc1	0.0192	2.41 (inactive)	-0.155	-0.11	0.694	2.29	0.633	0.258	-0.431	-0.278	2.71	0.277	0.442	-0.222	0.616	0.0415	2.79	-0.9	-0.416	-0.828 (inactive)
C=CCOC(=O)[C@@H]1[C@H]2C(=O)O[C@H](c3ccccc3)[C@H](c3ccccc3)N2[C@H](c2ccc(OCCOC(=O)[C@H]3C[C@H]4C(=O)N[C@@H](CCCCN(C)C)C(=O)N4[C@H]3c3ccc(O)cc3)cc2)[C@@]12C(=O)Nc1ccc(I)cc12	-0.839	0.929 (inactive)	0.0006	-0.0698	0.426	1.95	0.148	1.29	1.1	1.15	1.2	1.17	1.03	0.541	1.4	1.37	-0.641	1.58	0.538	-4.54 (inactive)
C[C@@H]1ON(c2ccccc2)[C@H](c2ccccc2)[C@H]1C(=O)O	-0.189	-0.107 (inactive)	-0.0971	-0.0846	0.685	-0.0056	0.361	0.0005	0.204	-0.0755	0.468	0.212	0.209	0.722	1.3	0.931	-0.152	0.309	0.607	-0.0018 (inactive)
COCCOC(=O)N1C(=O)[C@@]2(c3ccccc31)[C@H](c1ccc(O)cc1)N1[C@H](c3ccccc3)[C@H](c3ccccc3)OC(=O)[C@H]1[C@@H]2C(=O)N1CCCCCCC1	0.46	4.53 (inactive)	1.98	0.851	0.863	3.62	1.18	1.3	1.58	1.14	2.71	1.21	0.791	0.941	1.46	1.74	-1.16	1.72	1.43	0.171 (inactive)
C=CCC(OC(C)=O)[C@@H]1[C@@H](N(Cc2cccc3ccccc23)C(=O)Cc2ccc(OC)cc2)c2cc(OCCCO)ccc2N1C(=O)Cc1ccc2ccccc2c1 (stereo not given in full)	-0.0328	0.181 (inactive)	-0.0584	-0.159	0.0435	1.17	0.078	-0.0489	0.116	-0.154	-0.538	-0.609	-0.495	-0.331	0.688	0.182	0.309	0.353	0.507	0.969 (inactive)
CN1C(=O)[C@@H]2[C@@H](CC(COc3ccccc3)=C3[C@@H](CCc4ccccc4)OB(O)C[C@@H]32)C1=O	-0.062	0.581 (inactive)	0.135	-0.0073	0.229	0.71	0.809	0.31	-0.102	-0.0514	-0.526	-0.211	-0.175	0.48	0.127	-0.0572	0.208	-0.0163	0.469	-0.326 (inactive)
COC(=O)[C@@]1(Cc2ccccc2)[C@H]2c3cc(C(=O)N(C)C)n(CCO)c3C[C@H]2CN1C(=O)c1ccccc1	1.04	0.335 (inactive)	0.0259	0.19	0.958	3.13	0.877	1.24	-1.44	1.2	1.86	1.16	1.89	1.02	-0.535	-0.541	0.628	-0.986	1.41	2.11 (inactive)
O=C(NCC(O)CO)C1N=C(c2ccc(OCCCO)cc2)N(c2ccccc2)O1 (stereo not given)	-0.138	-0.226 (inactive)	-0.0996	0.162	0.821	0.0043	1.04	1	0.157	0.53	0.703	0.697	-0.102	0.0565	1.38	1.32	0.42	0.876	0.471	-10.9 (active)
C=CCC(OC(C)=O)[C@@H]1[C@@H](N(Cc2cccc3ccccc23)C(=O)Cc2ccc(OC)cc2)c2cc(OCCCO)ccc2N1C(=O)c1ccc2ccccc2c1 (stereo not given in full)	0.226	-0.0662 (inactive)	0.0232	-0.143	0.331	0.481	-0.0588	-0.278	0.0839	0.0699	-0.185	-0.322	0.321	0.475	0.792	-0.0926	0.0343	0.143	0.453	0.851 (inactive)
